Rows were chosen to be rich in hits. Some 2.2% of all compounds tested hit in one or more screens of this group.
BaF3 tox: parental Ba/F3 cell viability inhibition, counter-screen for JAK2V617F inhibitor project, murine pro-B, CellTiter-Glo luminescence. inhibition, % at 5.6 µM. CellTiter-Glo ATP luminescence. AID 1486, 2009. hit rate 1.1% among 220,000;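 active means inhibition above a per-campaign cutoff, the mean inhibition of all tested compounds plus 3 SD, cut at about 27% in these data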;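 further: 0% = DMSO wells and 100% = JAK Inhibitor I control wells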
aSyn UTR inh: MLPCN primary screen, SNCA 5' untranslated region; AID 1813, 2009; alpha-synuclein 5'UTR reporter, inhibitor activity; hit rate 0.82% among 300,000; inhibition, % (tested at 7.5 µM); in the data active means inhibition above about 60%;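 further: H4 neuroglioblastoma cells stably carrying SNCA 5'UTR luciferase fusion; 0% = DMSO wells and 100% = positive control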
APP 5UTR inh: inhibitors of APP translation via 5'UTR reporter, primary screen, APP 5'UTR luciferase, SH-SY5Y cells; SH-SY5Y APP 5'UTR-luciferase reporter, luminescence; inhibition, % at 2 µM; hit rate 0.82% among 190,000; AID 1285, 2008;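 active means inhibition above a set limit, derived from the sample mean plus 3 SD, cut at about 45% in these data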
KLF5 inhibitor: KLF5 expression inhibitors, primary screen, DLD-1 cells, luminescence | DLD-1 KLF5 promoter-luciferase reporter | inhibition, % at 5 µM | hit rate 0.23% among 290,000;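 active means inhibition above a per-plate limit of that plate's mean compound inhibition plus 3 SD, cut at about 60% in these data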;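 further: 0% = DMSO wells and 100% = LY294002 at 200 µM; higher means less KLF5 promoter-driven luciferase light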
IEC-6 tox: cytotoxicity in IEC-6 intestinal epithelial cells, primary screen, cytotoxicity control for KLF5 inhibitor project, cell-based, luminescence; IEC-6 cytotoxicity, luminescence viability; inhibition, % at 5 µM; hit rate 0.78% among 290,000; AID 1825, 2009; in the data active means inhibition above about 22%;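 further: 0% = plate median of test compound wells and 100% = cytotoxic reference compound wells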
Ba/F3 V617F tox: reduced viability of JAK2V617F-dependent Ba/F3 cells, primary screen, JAK2V617F inhibitor project, cell-based, Ba/F3 EpoR-JAK2V617F, luminescence; ATP luminescence; inhibition, % at 5.6 µM; hit rate 1.1% among 220,000;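 active means inhibition above the campaign mean plus 3 SD over all tested compounds, cut at about 24% in these data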;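 further: cytokine-independent growth of Ba/F3 cells driven by EpoR plus mutant JAK2; 0% = DMSO-treated cells and 100% = JAK inhibitor I control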
Active calls of the source: *; . = no result shown.

SMILES | BaF3 tox | aSyn UTR inh | APP 5UTR inh | KLF5 inhibitor | IEC-6 tox | Ba/F3 V617F tox
CCCc1nc2oc3c(NCCN(C)C)ncnc3c2c2c1CCCC2 | -1 | -30 | -10 | 11 | 4 | -1
Cn1c(=O)c2c(=O)cc(NNC(=O)C(C)(C)C)[nH]c2n(C)c1=O | 3 | 15 | 46* | -25 | 4 | 3
O=C(NCCCO)c1cc2ccccc2[nH]1 | 5 | -9 | -11 | -2 | -2 | 6
O=C(CN1C(=O)/C(=C\C=C\c2ccccc2)SC1=S)Nc1ccc(F)cc1 | 4 | -41 | -11 | 11 | 0 | 2
Nc1cc(=O)[nH]c(SCCSc2ccccc2F)n1 | . | 67* | . | -25 | -1 | .
O=C(NCCS(=O)(=O)N1CCN(c2ccccc2F)CC1)c1cc(=O)c2ccccc2o1 | . | 9 | . | -7 | 6 | .
CCC(=NCCc1c(C)[nH]c2ccc(C)cc12)C1=C(O)CC(c2ccccc2)CC1=O (stereo not given) | 6 | 104* | 95* | -31 | -2 | -2
CC1(C)CC(N2CCN(c3ccccc3)CC2)=CC(=[N+]2CCCC2)C1 | 75* | -3 | -9 | -4 | 14 | 85*
O=C(NCCS(=O)(=O)N1CCN(c2ccccc2)CC1)C1CC1 | . | -8 | . | . | . | .
O=C(C[N+]1(CC#Cc2ccccc2)CCOCC1)c1ccccc1 | 0 | -39 | 5 | -9 | 9 | 3
O=C(O)CC1COc2ccccc2N1C(=O)c1ccccc1Cl (stereo not given) | 12 | 21 | 3 | -8 | -8 | 4
CCOC(=O)c1ccc(S(=O)(=O)NNC(=O)COc2ccccc2C)cc1 | -2 | 14 | -2 | -2 | -8 | -2
NNC(=O)C1CCCN1S(=O)(=O)c1ccc(Cl)cc1 (stereo not given) | 58* | -6 | 24 | -19 | -6 | -3
COc1ccc(C=C2c3ccccc3C(=O)c3ccccc32)c(OC)c1 | 83* | 98* | . | 61 | 87* | 84*
Cc1nn(-c2ccccc2)c(Cl)c1/C=N/Nc1nncc(=O)[nH]1 | 1 | -20 | . | 12 | 4 | 0
NC(=O)c1ccccc1NC(=O)CCc1ccccc1 | 0 | -113 | -4 | -63 | -4 | -5
CCCC12CN3CC(C)(CN(C1)C3c1ccc(OC)cc1)C2=O (stereo not given) | 94* | -17 | -12 | -4 | -3 | 2
COc1ccc(Cl)cc1S(=O)(=O)NCc1nc2nc(C)cc(C)n2n1 | . | 7 | . | 2 | 4 | .
O=C(Nc1ccc(N2CCCC2)c(Cl)c1)c1ccc([N+](=O)[O-])cc1 | 2 | -53 | -13 | -15 | 4 | -2
CC12C(=O)N(c3ccc(OC(=O)c4ccco4)cc3)C(=O)C1C1c3ccccc3C2c2ccccc21 (stereo not given) | 3 | 12 | 8 | -16 | -2 | -3
COCCn1c(C)cc(C(=O)COC(=O)c2cccc(O)c2)c1C | -1 | 67* | . | 28 | 3 | -4
CC[N+]1(CC)CC2=Cc3c(ccc4ccccc34)C(C)C2C1 (stereo not given) | 54* | -1 | . | -26 | 2 | 63*
N=c1c2c(n(Cc3ccc(Cl)cc3)c3c1CCC3)CCC2 | 73* | 54 | -2 | 38 | 6 | 95*
CCc1ccc(Nc2cnn(C34CC5CC(CC(CC(=O)O)(C5)C3)C4)c(=O)c2Cl)cc1 | 3 | -6 | 57* | -13 | -7 | -1
CCOC(=O)C1CCN(C(=O)c2cc3ccccc3oc2=O)CC1 | 7 | -17 | -11 | -33 | 0 | 3
SMILES | BaF3 tox | aSyn UTR inh | APP 5UTR inh | KLF5 inhibitor | IEC-6 tox | Ba/F3 V617F tox
O=C(O)C1CSC(c2ccccc2)N1C(=O)c1ccco1 (stereo not given) | 5 | 0 | 50* | -27 | -1 | -2
Cc1ccc(CSc2nnc(SCC(=O)N/N=C/C=C/c3ccccc3[N+](=O)[O-])s2)cc1 | 10 | 89* | 36 | -6 | 2 | 1
COc1ccc2c(c1)[N+](C)(C)C(C)(C)C=C2C | 47* | -7 | 10 | 7 | -1 | 26*
Cc1ccc(NC(=O)/C=C/c2ccc([N+](=O)[O-])s2)cc1 | 2 | -212 | 84* | -16 | -1 | -1
Oc1cccc(/C=N/NC(=S)NCCN2CCOCC2)c1O | 0 | -7 | 3 | -26 | -3 | 0
COc1ccc(/C=N/n2cnc3c([nH]c4ccc(C)cc43)c2=O)cc1CN1CCCC1 | 6 | -17 | . | -13 | 6 | 4
COc1ccc(C(=O)/C=C2\NCCc3cc(OC)c(OC)cc32)cc1OC | . | 64* | . | -31 | 4 | .
N#CC1=C2SCN(c3ccccc3)CN2C(=O)CC1c1ccccc1Cl (stereo not given) | 39* | -16 | 0 | -13 | 5 | 2
CC(C)(C)C(=O)/C(=C/c1ccncc1)n1cncn1 | 75* | -58 | 58* | 14 | 22 | 91*
O=C(c1ccccc1)c1ccc(Cn2cc(CCCO)nn2)cc1 | . | 14 | . | -13 | 7 | .
O=C(NC(CSCc1ccccc1)C(=O)N/N=C/c1ccc(O)cc1O)c1ccc([N+](=O)[O-])cc1 (stereo not given) | 9 | 84* | 50* | 33 | 20 | 7
Fc1ccc(-c2nnc(-n3nnc4ccccc43)c3ccccc23)cc1 | 4 | 5 | 2 | 5 | -3 | -4
COc1ccc(N(CC(=O)NC2CCCC2)C(=O)c2ccc(C)s2)c(OC)c1 | . | 5 | . | -9 | 6 | .
CCCS(=O)(=O)c1ncc(Cl)c(C(=O)Nc2ccc(S(=O)(=O)Nc3ncccn3)cc2)n1 | . | 16 | . | -26 | -5 | .
Cc1noc(C)c1C1(O)CCCCCCCCCCC1 | 55* | 1 | -10 | -11 | 1 | 36*
COc1ccc(C(=O)CSc2nnc(-c3ccco3)c(-c3ccco3)n2)cc1 | 3 | -36 | 67* | -8 | -24 | 3
COc1ccc(NS(=O)(=O)c2cc(NC(=O)c3cnc(C)cn3)ccc2N2CCCC2)cc1 | 7 | -16 | -24 | -22 | 4 | 4
CCN(C(=O)CN1C(=O)S/C(=C\c2ccc(F)cc2)C1=O)C1CCS(=O)(=O)C1 (stereo not given) | . | -19 | . | -21 | -5 | .
O=C(Nc1nc(-c2ccccn2)cs1)c1ccc([N+](=O)[O-])o1 | 89* | -32 | . | 7 | -5 | 84*
CCCc1cc(=O)oc2cc(C)cc(OCC(=O)NCCCN3CCCC3=O)c12 | . | 7 | . | -6 | -6 | .
O=C(CSc1ncnc2nc[nH]c12)Nc1nnc(SCc2ccc(Cl)c(Cl)c2)s1 | 28* | -13 | -21 | 7 | 5 | 5
CCOC(=O)CCS(=O)(=O)c1nc(-c2ccccc2)cc(C(F)(F)F)n1 | 7 | -129 | 30 | -13 | 8 | 39*
CCn1c(SCc2ccccc2Cl)nc2nc3c(cc2c1=O)CCCC3 | 5 | 0 | 70* | -34 | -4 | 2
COc1cccc(N2CCN(c3ccc4nnc(CCC(=O)Nc5ccccn5)n4n3)CC2)c1 | . | -7 | . | -35 | 0 | .

Source: PubChem
